The record followed here is PubChem BioAssay.

One assay concerns the target Albumin (Bos taurus) (UniProt P02769). Description: bovine serum albumin binders on microarray, profiling panel, artefact control for SMM control protein annotation, biochemical, small-molecule microarray, Alexa647 label, 635/667 nm fluorescence (AID 1118).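 Further: score merges 667 nm emission intensity and signal-to-noise per printed compound spot.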 Particulars: BSA-A647 binding, fluorescence 635 nm, higher = more signal.
Assay [1] can be described thus: small-molecule microarray binders of probe aXIP, primary screen, biochemical, NeuroSMM set, 635/667 nm fluorescence (AID 1119).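 Further: probe is the protein aXip251-270 applied at 1 µg/mL to compound-printed slides; binding of probe to printed compounds measured as 667 nm fluorescence plus signal to noise.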 Particulars: higher = more signal, called active from +8 up or from −8 down.
Assay [2] can be described thus: small-molecule binders of probe aNOTCH3, primary screen, biochemical, small-molecule microarray, 635/667 nm fluorescence (AID 1120).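 Further: probe is a biotin-tagged antibody raised against NOTCH3 rather than NOTCH3 protein; score merges spot fluorescence near 667 nm with spot signal to noise.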 Particulars: higher = more signal.
Assay [3] is described as follows: small-molecule binders of probe aNOTCH2, primary screen, biochemical, small-molecule microarray, 635/667 nm fluorescence (AID 1121).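 Further: score merges feature fluorescence read at 667 nm with its signal to noise.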 Particulars: higher = more signal.
The target in assay [4] is Carbonic anhydrase 2 (Homo sapiens) (UniProt P00918). Description: CAII small-molecule binders, profiling panel, biochemical, small-molecule microarray, Alexa647-labelled CAII (AID 1122). To be noted: CAII-A647 binding fluorescence, higher = more signal.
A short description of assay [5]: COS7 lysate on small-molecule microarray, probe aHis, 635 nm (AID 1123).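 Further: z-score combines 667nm fluorescence intensity with signal-to-noise per printed compound spot.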 Particulars: COS7 cell lysate, fluorescence, higher = more signal.
The nature of assay [6]: compound binding in COS7 lysate, probe aLAP1, primary screen, cell lysate, small-molecule microarray (AID 1124).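 Further: lysate comes from COS7 cells expressing LAP1 and is applied at 0.3 µg/mL; score merges spot fluorescence near 667 nm with signal-to-noise over triplicate slides.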 To be noted: probe aLAP1, fluorescence, higher = more signal.
For the next assay, the system named is Sam68 (KHDRBS1). As to the kind of experiment: Sam68 small-molecule binders, primary screen, biochemical, small-molecule microarray, 635 nm fluorescence (AID 1125).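 Further: score merges 667 nm channel intensity with signal to noise over triplicate slides.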 Particulars: small-molecule microarray binding, higher = more signal.
The test system of assay [7] is Chordin-like protein 2 (CHRDL2). Description: CHRDL2 small-molecule binders, primary screen, biochemical, small-molecule microarray, 635 nm fluorescence (AID 1126).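 Further: printed compound slides probed with Chrdl2 protein at 4 µg/mL for 1 h at 4 C; score merges 667 nm emission intensity with signal to noise over three replicate slides.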 Particulars: small-molecule microarray binding, fluorescence 635 nm; higher = more signal.
In assay [8] the target is Concanavalin-A (Canavalia ensiformis) (UniProt P02866). Description: ConA small-molecule binders, primary screen, artefact control for SMM control protein annotation, biochemical, small-molecule microarray, Alexa647 label, 635 nm (AID 1127).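 Further: z combines 667 nm emission intensity with signal-to-noise across three replicate slides.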 Particulars: ConA-A647 binding fluorescence, higher = more signal.
Concanavalin-A (Canavalia ensiformis), sequence (P02866 whole entry, looked up): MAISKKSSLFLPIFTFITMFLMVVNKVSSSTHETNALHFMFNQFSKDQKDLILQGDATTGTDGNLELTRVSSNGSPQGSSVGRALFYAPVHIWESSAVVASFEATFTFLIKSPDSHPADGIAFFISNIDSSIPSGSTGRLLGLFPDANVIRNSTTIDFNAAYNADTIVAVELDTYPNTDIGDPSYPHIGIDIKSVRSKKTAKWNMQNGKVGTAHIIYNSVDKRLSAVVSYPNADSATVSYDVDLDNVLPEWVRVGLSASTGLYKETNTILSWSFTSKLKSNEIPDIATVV
A short description of assay [9]: anti-His antibody binders, primary screen, artefact control for SMM control protein annotation, biochemical, small-molecule microarray, 635 nm fluorescence (AID 1128).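 Further: score merges feature fluorescence with signal-to-noise for each printed compound spot.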 Particulars: anti-His Alexa647 antibody binding, higher = more signal.
The subject of assay [10] is Human papillomavirus type 1a E7 protein (residues 1-88). Description: HPV1a E7 small-molecule binders, primary screen, biochemical, small-molecule microarray, residues 1-88, 635 nm (AID 1129). To be noted: small-molecule microarray binding, fluorescence 635 nm; higher = more signal.
The target in assay [11] is Focal adhesion kinase 1 (Homo sapiens) (UniProt Q05397). Description: small-molecule microarray binders of FAK, primary screen, biochemical, 635/667 nm fluorescence, BSA, DTT (AID 1130).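 Further: composite of spot emission at 667 nm and signal to noise over triplicate slides.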 Particulars: PTK2 binding, 635 nm fluorescence, higher = more signal.
Focal adhesion kinase 1 (Homo sapiens), sequence (Q05397 whole entry, looked up): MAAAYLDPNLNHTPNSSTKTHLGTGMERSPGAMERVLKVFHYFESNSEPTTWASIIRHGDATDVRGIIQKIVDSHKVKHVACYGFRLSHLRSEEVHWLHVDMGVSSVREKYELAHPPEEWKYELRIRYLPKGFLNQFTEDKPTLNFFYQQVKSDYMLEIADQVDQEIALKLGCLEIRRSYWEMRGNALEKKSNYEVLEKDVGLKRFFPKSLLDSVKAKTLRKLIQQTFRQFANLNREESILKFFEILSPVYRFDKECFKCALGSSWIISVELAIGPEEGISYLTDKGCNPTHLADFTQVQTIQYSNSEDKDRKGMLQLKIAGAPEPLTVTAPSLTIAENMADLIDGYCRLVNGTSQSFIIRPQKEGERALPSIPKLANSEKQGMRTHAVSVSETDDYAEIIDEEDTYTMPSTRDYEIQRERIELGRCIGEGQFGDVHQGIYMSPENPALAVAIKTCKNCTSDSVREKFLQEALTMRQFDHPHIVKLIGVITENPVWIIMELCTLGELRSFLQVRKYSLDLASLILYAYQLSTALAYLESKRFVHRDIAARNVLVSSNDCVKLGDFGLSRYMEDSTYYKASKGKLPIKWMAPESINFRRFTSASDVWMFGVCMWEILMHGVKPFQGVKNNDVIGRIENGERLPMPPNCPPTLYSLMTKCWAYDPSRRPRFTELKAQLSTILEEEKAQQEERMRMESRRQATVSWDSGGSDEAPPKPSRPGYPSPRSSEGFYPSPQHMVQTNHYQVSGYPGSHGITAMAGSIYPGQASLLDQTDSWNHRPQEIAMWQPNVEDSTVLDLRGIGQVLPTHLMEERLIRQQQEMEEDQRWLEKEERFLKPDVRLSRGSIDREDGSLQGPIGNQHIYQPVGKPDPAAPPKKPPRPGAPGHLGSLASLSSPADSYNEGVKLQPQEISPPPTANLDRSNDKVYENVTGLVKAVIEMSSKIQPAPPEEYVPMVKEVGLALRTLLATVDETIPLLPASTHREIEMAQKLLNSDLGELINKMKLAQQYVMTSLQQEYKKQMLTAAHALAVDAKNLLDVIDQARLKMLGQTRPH
For assay [12], the system named is Fibrinogen (Alexa647-labelled). Description: fibrinogen binders on compound microarrays, profiling panel, artefact control for SMM control-protein annotation, biochemical, small-molecule microarray, 635/667 nm fluorescence (AID 1131).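 Further: z-score merges 667 nm fluorescence with per-spot signal-to-noise over triplicate slides.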 To be noted: fibrinogen-A647 binding fluorescence, higher = more signal.
Assay [13] addresses Follistatin (Homo sapiens) (UniProt P19883). Description: follistatin binders on small-molecule microarrays, primary screen, biochemical, small-molecule microarray, 635/667 nm fluorescence (AID 1132). To be noted: FST binding, 635 nm fluorescence, higher = more signal.
Assay [14] concerns the target Fibroblast growth factor 2 (Homo sapiens) (UniProt P09038). As to the kind of experiment: FGF2 binders on small-molecule microarrays, primary screen, biochemical, small-molecule microarray, 635/667 nm fluorescence (AID 1133). Particulars: small-molecule microarray binding, FGF2, fluorescence 635/667; higher = more signal.
The nature of assay [15]: mitochondrial membrane potential change in A549 cells, profiling panel, cell-based, JC-1 fluorescence, basal, 24 h, 100 nL (AID 1138).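 Further: A549 lung adenocarcinoma cells under basal conditions with no added stimulus; test concentration not given here.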 Particulars: higher = more signal.
A further assay deals with Lefty1. As to the kind of experiment: Lefty1 binders on small-molecule microarrays, primary screen, biochemical, small-molecule microarray, 635/667 nm fluorescence (AID 1139). To be noted: small-molecule microarray binding, fluorescence 635/667; higher = more signal.
Assay [16] has as its system wheat germ agglutinin (Triticum aestivum), Alexa647-labelled. Description: wheat germ agglutinin binders on compound microarrays, profiling panel, artefact control for SMM control-protein annotation, biochemical, small-molecule microarray, 635/667 nm fluorescence (AID 1140).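 Further: score merges 667 nm feature emission with signal to noise over triplicate slides.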 Particulars: WGA-A647 binding, 635 nm fluorescence, higher = more signal.
The target of assay [17] is Luciferin 4-monooxygenase (Photinus pyralis) (UniProt P08659). As to the kind of experiment: firefly luciferase enzyme inhibitors, primary screen, biochemical, luminescence, purified enzyme, 2006 set (AID 1141).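 Further: cell-free assay with purified firefly luciferase at 100 ng per well in PBS; test concentration not given here.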 To be noted: SteadyGlo luminescence, 30 min, higher = more signal, called active from +8 up or from −8 down.
Luciferin 4-monooxygenase (Photinus pyralis), sequence (P08659 whole entry, looked up): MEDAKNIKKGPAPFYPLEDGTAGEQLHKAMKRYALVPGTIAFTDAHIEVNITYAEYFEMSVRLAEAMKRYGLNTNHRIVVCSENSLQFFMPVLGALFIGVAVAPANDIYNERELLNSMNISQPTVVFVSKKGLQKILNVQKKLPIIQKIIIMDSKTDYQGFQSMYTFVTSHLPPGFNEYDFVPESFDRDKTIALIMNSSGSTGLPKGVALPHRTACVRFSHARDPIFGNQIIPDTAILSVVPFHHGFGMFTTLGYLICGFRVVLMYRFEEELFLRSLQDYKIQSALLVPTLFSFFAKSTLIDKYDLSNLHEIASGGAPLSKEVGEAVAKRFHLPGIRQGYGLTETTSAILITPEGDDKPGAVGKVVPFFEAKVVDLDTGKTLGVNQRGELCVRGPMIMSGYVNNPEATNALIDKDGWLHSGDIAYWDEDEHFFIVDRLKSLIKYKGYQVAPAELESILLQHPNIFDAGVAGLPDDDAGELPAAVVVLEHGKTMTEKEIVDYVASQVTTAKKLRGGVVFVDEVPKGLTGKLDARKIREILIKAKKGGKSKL

Calls of active or inactive are those of the source.

Follistatin (Homo sapiens), sequence (P19883 whole entry, looked up): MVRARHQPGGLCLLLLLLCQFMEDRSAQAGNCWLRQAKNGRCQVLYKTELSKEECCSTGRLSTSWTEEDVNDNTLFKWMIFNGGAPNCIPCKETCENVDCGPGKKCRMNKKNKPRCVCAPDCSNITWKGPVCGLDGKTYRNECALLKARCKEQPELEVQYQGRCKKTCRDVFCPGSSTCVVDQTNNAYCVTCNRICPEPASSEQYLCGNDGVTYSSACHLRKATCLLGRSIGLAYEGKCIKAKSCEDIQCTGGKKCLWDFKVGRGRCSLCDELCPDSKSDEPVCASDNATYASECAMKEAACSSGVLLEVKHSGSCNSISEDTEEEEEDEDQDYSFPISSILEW
Fibroblast growth factor 2 (Homo sapiens), sequence (P09038 whole entry, looked up): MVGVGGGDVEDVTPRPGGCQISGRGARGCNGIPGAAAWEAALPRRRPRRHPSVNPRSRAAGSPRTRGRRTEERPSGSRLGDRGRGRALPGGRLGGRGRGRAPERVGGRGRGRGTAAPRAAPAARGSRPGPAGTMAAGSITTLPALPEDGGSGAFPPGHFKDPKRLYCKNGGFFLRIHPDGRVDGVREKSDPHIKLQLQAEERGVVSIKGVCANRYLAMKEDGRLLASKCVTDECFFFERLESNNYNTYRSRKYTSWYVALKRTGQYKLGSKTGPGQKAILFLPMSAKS
Albumin (Bos taurus), sequence (P02769 whole entry, looked up): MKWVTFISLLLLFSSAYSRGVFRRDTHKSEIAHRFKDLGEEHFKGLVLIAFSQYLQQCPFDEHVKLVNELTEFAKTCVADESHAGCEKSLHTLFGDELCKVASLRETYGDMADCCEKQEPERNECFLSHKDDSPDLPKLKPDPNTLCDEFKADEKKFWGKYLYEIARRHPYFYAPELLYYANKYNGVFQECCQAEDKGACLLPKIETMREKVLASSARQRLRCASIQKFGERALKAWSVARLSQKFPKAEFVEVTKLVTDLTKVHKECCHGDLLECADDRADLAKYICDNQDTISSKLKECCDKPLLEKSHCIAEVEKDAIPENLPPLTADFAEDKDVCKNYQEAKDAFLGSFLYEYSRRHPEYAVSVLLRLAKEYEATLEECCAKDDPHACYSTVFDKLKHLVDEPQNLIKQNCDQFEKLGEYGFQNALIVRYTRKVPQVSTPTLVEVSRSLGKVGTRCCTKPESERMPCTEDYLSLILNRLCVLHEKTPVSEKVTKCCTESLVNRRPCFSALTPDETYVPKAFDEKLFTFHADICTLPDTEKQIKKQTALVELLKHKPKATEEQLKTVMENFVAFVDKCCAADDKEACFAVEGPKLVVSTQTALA

Consider `O=C1NC(=O)C2C1C=CC(C(O)c1ccc(I)cc1)N2Nc1ccccn1` (stereo not given), for which the composite z-score with Albumin (Bos taurus) was 0.898; in assay [2] it was -0.0677; in assay [3], -0.0026; in assay [4] it was 0.819; in [5], 2.35; in assay [6], 1.48. The composite z-score in the assay with Sam68 (KHDRBS1) is -0.302; in [7], 0.37; in assay [8] it was 0.445; in [9], 2.1; in assay [10] it was 0.134; in [11] it was 0.675. In addition, the composite z-score in assay [12] was 0.791; in assay [13], 0.367; in assay [14], -0.109; with Lefty1 it was -0.19; in [16], 1.23. Moreover, in [1], the composite Z-score was 0.369 (inactive). Further, the z-score in assay [15] was -0.279; in [17] it was -0.759 (inactive).
On to `CCOc1cc(C(O)C2C=CC3C(=O)N(c4ccccc4)C(=O)C3N2Nc2ccc(C(C)C)cc2)ccc1O` (stereo not given), for which the composite z-score with Albumin (Bos taurus) is 0.925; in assay [2], 0.15; in assay [3], -0.0274; in assay [4], 0.79; in [5], 2.63; in assay [6] it was 0.33. Further, the composite z-score in the assay on Sam68 (KHDRBS1) was 1.29; in assay [7], 0.161; in [8], 1.09; in assay [9], 1.72; in assay [10] it was 1.23; in assay [11], 0.543. The composite z-score in assay [12] is 0.963; in [13], 1.03; in [14] it was 0.0704; in the assay with Lefty1 it was 0.135; in assay [16], 1.3. In addition, the composite Z-score in assay [1] is 0.203 (inactive). Moreover, the z-score in [15] is 0.898; in assay [17], 0.12 (inactive).
Take `COc1ccc([Si](C)(C)[C@@H]2[C@@H](CCn3cc(CCO)nn3)O[C@]3(C(=O)N(Cc4cccc(N5C(=O)c6cccc7cccc5c67)c4)c4ccccc43)[C@H]2C)cc1`: the composite z-score with Albumin (Bos taurus) is 0.695; in assay [2], 0.0351; in assay [3], -0.14; in [4], 0.224; in [5] it was 1.01; in assay [6], 0.222. The composite z-score in the assay with Sam68 (KHDRBS1) was 1.29; in assay [7], -0.0468; in [8] it was 0.833; in [9], 1.18; in assay [10], 1.16; in assay [11] it was 0.321. Further, the composite z-score in [12] amounted to 0.556; in assay [13], 1.16; in assay [14], 0.672; with Lefty1 it was 1.23; in assay [16], 0.509. Further, the composite Z-score in [1] was 0.478 (inactive). In addition, the z-score in [15] is -1.1; in assay [17], 0.178 (inactive).
`CCCCN1CC=CC23O[C@@H]4C=CCOC(=O)[C@@H]4[C@H]2C(=O)N(CCCCCCO)[C@@H]3C1=O` (stereo not given in full): the composite z-score in the assay with Albumin (Bos taurus) is -0.469; in assay [2], -0.182; in assay [3], -0.187; in assay [4], 0.95; in assay [5], -0.275; in assay [6], 0.456. Also, the composite z-score was -0.821 in the assay with Sam68 (KHDRBS1); -1.83 in [7]; -1.24 in [8]; -0.818 in assay [9]; -0.544 in [10]; 0.717 in assay [11]. The composite z-score is -2.1 in [12]; -1.55 in [13]; -0.802 in [14]; -1.25 with Lefty1; -1.24 in assay [16]. The composite Z-score in [1] was 0.998 (inactive). Further, the z-score in assay [15] was 0.00246; in assay [17], -0.419 (inactive).
Consider `CO[C@H]1O[C@H](CO)[C@@H](OC(=O)Nc2ccc(Br)cc2)[C@@H]2OC(=O)[C@H](Cc3cccc(Br)c3)C/C=C/C[C@@H](Cc3cccc(Br)c3)C(=O)O[C@@H]12`, for which the composite z-score in the assay with Albumin (Bos taurus) is 0.0911; in assay [2] it was -0.0622; in [3], -0.129; in assay [4] it was 0.275; in [5] it was 0.112; in assay [6], -0.0838. In addition, the composite z-score with Sam68 (KHDRBS1) is -0.975; in assay [7], 0.0113; in [8], 0.365; in assay [9] it was 0.144; in assay [10], -0.122; in assay [11], 0.2. For the same molecule, the composite z-score in assay [12] was -0.538; in [13] it was 0.585; in assay [14], 0.268; with Lefty1 it was 0.647; in [16] it was 0.616. Further, the composite Z-score in assay [1] is 0.106 (inactive). Besides, the z-score was 1.37 in assay [15] and 0.671 (inactive) in assay [17].
Regarding `O[C@@H](Cc1ccccc1)[C@@H](/C=C/C1CC1)NCc1cccc(Cl)c1`, the composite z-score with Albumin (Bos taurus) is -0.0308; in assay [2] it was -0.272; in [3], -0.146; in [4], -0.397; in assay [5], -0.266; in [6], -0.273. Moreover, the composite z-score in the assay on Sam68 (KHDRBS1) was -0.53; in assay [7], -1.11; in assay [8], -0.509; in [9], 0.183; in [10] it was -0.431; in assay [11] it was 0.314. Further, the composite z-score in [12] is -1.7; in assay [13] it was -1.4; in [14], -1.99; with Lefty1 it was -0.717; in [16], 0.204. The composite Z-score in [1] was -0.515 (inactive). Also, the z-score in [15] was -0.164; in assay [17], 0.585 (inactive).
For `C=CC[C@]1(C(=O)N2CCOCC2)N=C(c2ccc(OCCCO)cc2)O[C@H]1c1ccccc1N=[N+]=[N-]`, the composite z-score in the assay with Albumin (Bos taurus) was 0.561; in assay [2] it was 0.298; in [3], -0.0896; in assay [4], 0.751; in assay [5], 2.77; in [6], 0.647. The composite z-score in the assay on Sam68 (KHDRBS1) is 1.29; in [7], -0.521; in assay [8], 1.09; in [9], 2.08; in assay [10], 1.26; in assay [11], 0.804. The composite z-score was 0.979 in assay [12]; 1.14 in [13]; 0.287 in [14]; -0.0598 in the assay on Lefty1; 1.37 in assay [16]. Further, the composite Z-score in [1] was 0.193 (inactive). Also, the z-score in [15] is -0.0671; in [17] it was -10.7 (active).
